Source: the GenesisPotency data set
Out of some 290,000 compounds screened, about 3,000 (1%) were called active. No stated cut-off is given here; in the data, active means inhibition mostly above about 36% (no sharp cut-off); inactive means mostly below about 34%. Only a selection was taken, and actives are over-represented in it overall.

Target: T1, Nucleotide-binding oligomerization domain-containing protein 1, Homo sapiens (UniProt Q9Y239)
T1 sequence (whole entry): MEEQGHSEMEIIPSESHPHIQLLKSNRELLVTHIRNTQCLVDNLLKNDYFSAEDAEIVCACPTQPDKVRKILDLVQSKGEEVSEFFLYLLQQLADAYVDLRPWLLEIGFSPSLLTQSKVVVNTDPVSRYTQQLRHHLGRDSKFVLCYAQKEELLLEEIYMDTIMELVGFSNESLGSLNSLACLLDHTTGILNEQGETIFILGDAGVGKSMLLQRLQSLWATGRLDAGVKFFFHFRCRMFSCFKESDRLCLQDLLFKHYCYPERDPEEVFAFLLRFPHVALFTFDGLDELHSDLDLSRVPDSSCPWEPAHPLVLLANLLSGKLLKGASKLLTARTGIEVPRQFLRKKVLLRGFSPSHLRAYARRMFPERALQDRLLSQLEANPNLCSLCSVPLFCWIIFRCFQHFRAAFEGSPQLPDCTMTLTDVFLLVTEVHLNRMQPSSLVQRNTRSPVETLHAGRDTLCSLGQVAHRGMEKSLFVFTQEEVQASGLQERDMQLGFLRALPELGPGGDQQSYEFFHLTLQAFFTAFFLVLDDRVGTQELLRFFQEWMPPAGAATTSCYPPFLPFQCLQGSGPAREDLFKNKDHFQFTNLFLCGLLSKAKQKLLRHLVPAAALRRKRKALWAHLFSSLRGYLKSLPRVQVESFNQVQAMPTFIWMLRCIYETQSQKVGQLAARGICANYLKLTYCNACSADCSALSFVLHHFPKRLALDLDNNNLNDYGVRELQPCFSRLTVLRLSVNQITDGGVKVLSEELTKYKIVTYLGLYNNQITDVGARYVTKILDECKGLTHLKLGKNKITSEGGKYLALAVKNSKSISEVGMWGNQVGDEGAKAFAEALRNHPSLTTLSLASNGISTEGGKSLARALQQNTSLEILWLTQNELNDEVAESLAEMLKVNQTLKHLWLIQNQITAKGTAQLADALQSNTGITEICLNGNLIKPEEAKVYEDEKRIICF
Test: NOD1 signaling inhibitors, primary screen, cell-based, luminescence, uHTS (AID 1578)

outcome, active:
O=S(=O)(Nc1cccc2ncccc12)c1cccs1
O=[N+]([O-])c1cccc(S(=O)(=O)Nc2nc3ccccc3nc2Nc2cccc(S(=O)(=O)N3CCCCC3)c2)c1
O=C(Oc1c(Cl)cc(Cl)c2cccnc12)c1ccco1
COc1ccc(CCNc2ncnc3cc(OC)c(OC)cc23)cc1OC
O=[N+]([O-])c1ccc(N/N=C/c2sc(N3CCOCC3)nc2-c2ccccc2)c(S(=O)(=O)Nc2ccccc2Cl)c1
COc1ccc(Nc2oc(COc3ccccc3OC)nc2C#N)cc1
O=C(CSc1nnnn1C1CC2CCC1C2)Nc1ccnc2ccccc12 (stereo not drawn)
COc1ccc(-c2cc(C(F)(F)F)nc(S(=O)(=O)CCCC(=O)Nc3cccnc3Cl)n2)cc1OC
Cc1cc(NC(=O)c2cccs2)n(-c2nc3ccccc3[nH]2)n1
CCc1ccc(NC(=O)c2cnc(N3CCN(c4ccccn4)CC3)c3ccccc23)cc1
COc1ccc(C(=O)Nc2ccccc2C(=O)N/N=C/c2ccccn2)cc1OC
CCCCN(CC)S(=O)(=O)c1ccc(C(=O)Nc2nnc(-c3cccs3)o2)cc1
CNC(=O)COC(=O)c1ccccc1C(=O)c1ccc(Cl)c([N+](=O)[O-])c1
CC(=O)c1cn(CCOc2cc(C)ccc2C)c2ccccc12
CN(c1ccccc1)S(=O)(=O)c1cccc(NC(=O)c2cc(=O)c3ccccc3o2)c1
COc1cc(NC(=O)COc2cc(O)c3c(c2)OC(C)(C)CC3=O)cc(OC)c1OC
O=C(Nc1ccc2nc3n(c(=O)c2c1)CCCCC3)c1c(F)ccc([N+](=O)[O-])c1F
Cc1ccccc1CN1CCc2c(OCC(=O)N3CCCc4ccccc43)cccc2C1=O
CC(=O)c1cccc(NC(=O)/C=C/c2ccc([N+](=O)[O-])s2)c1
Cc1cc(Br)ccc1SCC(=O)OC/C(O)=C(\C#N)c1nc2ccccc2[nH]1
CCC(=O)Nc1ccc(C(=O)Cn2ncc(Cl)c(Cl)c2=O)cc1
COc1ccc(Oc2ccccc2/C=N/O)cc1
COc1ccc(-c2[nH]ncc2-c2ccc3c(c2)OCCO3)c(O)c1
Cc1ccc(OCCN2CCN(c3ncnc4sc(C)c(C)c34)CC2)cc1
O=C(Cn1ncc(Cl)c(Cl)c1=O)N1CCc2ccccc21
O=C(CSc1cccc2cccnc12)Nc1ccc(S(=O)(=O)N2CCOCC2)cc1
N#C/C(=C(/O)COC(=O)CSc1ccc2ccccc2c1)c1nc2ccccc2[nH]1
CCOC(=O)c1ccc(NC(=O)Cn2ncc(Cl)c(Cl)c2=O)cc1
CCOC(=O)N1CCN(C(=O)c2ccc(Cn3c(=S)[nH]c4cc5c(cc4c3=O)OCO5)cc2)CC1
O=C(Nc1ccccc1Cl)/C(Cl)=C(\Cl)S(=O)c1ccccc1 (stereo not drawn)
CC(=O)c1cccc(Nc2ncnc3ccc(Br)cc23)c1
Cc1oc2c(F)c(F)c(F)c(F)c2c1S(=O)(=O)Nc1cccc(C(F)(F)F)c1
Cc1ccc(C(=O)Nc2ccccc2-c2ccccc2)cc1[N+](=O)[O-]
COCC1CCCN(C(=O)c2cc(COc3ccc4ncccc4c3)on2)C1 (stereo not drawn)
COc1ccccc1C(=O)Nc1nc2ccccc2[nH]1
O=C(Nc1nc(-c2ccccn2)cs1)Nc1ccc(F)cc1F
COc1ccc2cc3c(N)nn(C(=O)c4ccccc4[N+](=O)[O-])c3nc2c1
CCN(c1ccc(OC)cc1)c1ncnc2nc[nH]c12
COc1ccc(S(=O)(=O)Nc2ccccc2C(=O)Nc2nc(-c3ccc(F)cc3)cs2)cc1OC
Cn1nccc1C(=O)NC1CCCc2c1cnn2-c1ccc(C(C)(C)C)cc1 (stereo not drawn)
COCCn1c(C)cc(C(=O)COC(=O)c2cccc(O)c2)c1C
Cc1ccc(C(=O)NC(C#N)=C(Cl)Cl)cc1
COc1ccc(OC)c(Nc2nc(N)nc(CCl)n2)c1
CN(Cc1ccccc1)C(=S)NC(=O)c1ccc(-c2ccccc2)cc1
O=C(Nc1ccc(CN2CCOCC2)cc1)c1ccc(-c2ccc(Cl)cc2Cl)o1
COc1ccc(NS(=O)(=O)c2cccc(NC(=O)c3ccc(Cl)nc3)c2)cc1
COc1ccc(CCNc2cc(N3CCN(C(=O)c4ccccc4F)CC3)ccc2[N+](=O)[O-])cc1OC
COc1ccc(-[n+]2c(C)cc(/C=C3\Sc4ccccc4N3C)cc2C)cc1.[I-]
CC1=C(C(=O)OCc2ccc3c(c2)OCO3)C(c2ccccc2)NC(=O)N1 (stereo not drawn)
COc1ccc(-n2nnnc2S(=O)(=O)CC(=O)N2CCCCC2)cc1
CC(/C=C1\SC(=O)N(CCCC(=O)O)C1=O)=C\c1ccccc1
Cc1ccc(S(=O)(=O)CC#CCOC(=O)c2ccc([N+](=O)[O-])cc2)cc1
CCOc1ccc(-c2nnc(NC(=O)c3ccc(OCC(C)C)c(OC)c3)o2)cc1
COc1ccc(-n2c(C)c(C(C)=O)c3cc(OC(C)=O)ccc32)cc1
CC(C)(C)c1ccc(-c2noc(CCC(=O)Nc3cccnc3)n2)cc1
O=C(CCCc1nc(-c2ccc(Cl)cc2)no1)NC1CCCC1
NS(=O)(=O)c1ccc(Sc2nc3ccccc3s2)c([N+](=O)[O-])c1
COC(CN(C(=O)CCl)C(C(=O)NC1CCCCC1)c1ccccc1C)OC (stereo not drawn)
COc1ccc(N=C2NC(=O)/C(=C/c3ccc(O)c(OC)c3)S2)cc1
Cc1cccc(C)c1OCC(=O)OC/C(O)=C(\C#N)c1nc2ccccc2[nH]1
O=[N+]([O-])c1nn(-c2ccc3c(c2)OCCO3)n(O)c1=Nc1ccccc1
O=C(CCl)c1cc2c3c(c1)CC(=O)N3CCC2
COc1cc(OC)cc(-c2cc3nc(C)c(CCC(=O)O)c(C)n3n2)c1
COc1ccc(-c2cn[nH]c2-c2ccc(OC)cc2)cc1
O=C(N/N=C/c1ccccn1)c1cc([N+](=O)[O-])cc([N+](=O)[O-])c1
O=C(COc1ccc(Br)cc1)Nc1ccc(Cc2ccncc2)cc1
CC(Nc1ncnc2ccccc12)c1ccccc1 (stereo not drawn)
Cc1cc(C(=O)NC2CCCc3c2cnn3-c2ccc(C(C)(C)C)cc2)nn1C (stereo not drawn)
CCOC(=O)c1cccc2c1-c1ccccc1/C2=N/O
O=C(N/N=C/c1ccccn1)c1cc(-c2ccccc2)nc2ccccc12
COc1cccc(N2CCN(c3ncnc4c3[nH]c3ccccc34)CC2C)c1 (stereo not drawn)
Cc1ccc2cccc(NS(=O)(=O)c3ccccc3)c2n1
CCn1c(Oc2ccccc2F)nc2c1c(=O)n(C)c(=O)n2C
O=S1(=O)C=C(Sc2nc3ccccc3s2)c2ccccc21
CC[n+]1c(C=C2C=C(C)OC(C)=C2)sc2ccccc21.[Cl-]
O=C(/C(=C/c1ccc(Cl)cc1)c1nc2ccccc2[nH]1)c1cccs1
CCCCCc1cc(O)c2c(C)cc(=O)oc2c1
O=C(NC1CCCC1)c1sc(=S)n2c1[nH]c(=O)c1ccccc12
N#Cc1ccc(C(=O)Nc2nc(-c3cccs3)c(C(=O)C(F)(F)F)s2)cc1
Cc1cccc(Sc2c(C=O)c3ccccc3n2C)c1
COc1ccc(CCNC(=S)N2CCC(Cc3ccccc3)CC2)cc1OC
COc1ccc(C(=O)Nc2nc3ccccc3s2)c(OC)c1
O=S(=O)(c1ccc2c(c1)OCCO2)N1CCN(c2ncnc3sccc23)CC1
Cc1ccc(-n2nc3c(=O)n(C(C)C(=O)NCCc4cccs4)nc(C)c3c2C)cc1 (stereo not drawn)
Cc1ccc2nc(NC(=O)CSCC(=O)OCC(=O)c3ccc(Br)cc3)sc2c1
Nc1ncc(Br)cc1S(=O)(=O)Nc1cc(C(F)(F)F)cc(C(F)(F)F)c1
CCC1CCCCN1S(=O)(=O)c1ccc(C(=O)Nc2nnc(-c3ccccc3Cl)o2)cc1 (stereo not drawn)
Cc1ccc(-c2csc(NC(=O)C3=NN(c4ccccc4)C(=O)CC3)n2)cc1
Cc1ccc(C(=O)NC2CCCc3c2cnn3-c2ccc(F)cc2F)cn1 (stereo not drawn)
COc1ccc(CC(=O)Nc2cccc(-c3nnc(-c4ccc(C)cc4)o3)c2)cc1OC
Nc1ncnc(NCc2ccc(F)cc2)c1[N+](=O)[O-]
COc1ccccc1-c1nnc(Sc2nc([N+](=O)[O-])nn2C)o1
COc1ccccc1C(=O)Nc1nc2ccccc2s1
COc1ccc(C(=O)Nc2ccc(-c3ccc(C)o3)cc2)cc1S(=O)(=O)N1CCOCC1
Cc1ccc(CS(=O)(=O)c2ccc(C(=O)N3CCN(c4ccccn4)CC3)cc2[N+](=O)[O-])cc1
O=C(Nc1nc(-c2cc(F)ccc2F)cs1)c1ccccn1
Br.CCCCCCCCn1c2c(c(=N)c3c1CCC3)CCCC2
Cc1ccc(NC(=O)C2=C(c3ccccc3)S(=O)(=O)CCS2(=O)=O)cc1
Cc1cc(C)c(C)c(S(=O)(=O)N2CCN(c3ncnc4sc(C)c(C)c34)CC2)c1C
CCS(=O)(=O)c1ncc(Cl)c(C(=O)Nc2ccc(S(=O)(=O)N(C)c3ccccc3)cc2)n1
COc1ccccc1OCC(=O)OC/C(O)=C(\C#N)c1nc2ccccc2[nH]1
S=c1[nH]nc(C2CCCCC2)n1/N=C/c1ccncc1
Cc1ccc(C(=O)N/N=C/c2ccc([N+](=O)[O-])s2)cc1
Cc1nc(N2CCC(C(N)=O)CC2)c2c(-c3cccs3)csc2n1
Cc1cc(Nc2cccc([N+](=O)[O-])c2)n2c(nc3ccccc32)c1C#N
COc1cccc(C(=O)Nc2ccc(Oc3cccc(C(F)(F)F)c3)nc2)c1
COc1ccc(-c2csc3ncnc(NCCN4CCOCC4)c23)cc1
N#CCc1ccc(NC(=O)c2ccc(CN3CCc4ccccc4C3)cc2)cc1
